Results from PubChem BioAssay.
Where “and” joins values, the source holds several entries; their conditions need not be identical. Identical values can stand only once. Calls of active or inactive are those of the source. Unless noted, no stated cut-off is given here; in the data, active means inhibition above about 80%; inactive means the rest.

Columns and labels:
[1] = sensitizers of A549 cells to miR-34 induction, primary screen, imaging, A549 dox-inducible miR-34, nuclei and caspase counts (AID 1347080;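 active means compounds whose cell count with miR-34 switched on is under 0.7 times the count with it off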); conditions: A549 miR-34 inducible, Hoechst nuclei count, 48 h
[2] = survival rescue of mitochondrial mutant cells in low glucose, primary screen, MELAS cybrids, Rieske KO mouse fibroblasts, CellTiter-Glo (AID 1508586;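 active means mean z-score across replicates of 1.96 or higher in either the MELAS or the Rieske mutant cell line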;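 further: z relative to plate mean and SD of compound and empty wells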)
[3] = LFS_MB_P medulloblastoma growth inhibition, cell-based, chromothripsis tumors, cisplatin or BGB combos (AID 1671449); conditions: LFS_MB_P medulloblastoma cells;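 further: cells exposed for 96 hours; 0% = vehicle DMSO and 100% = killing by high DMSO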
[4] = HDN33 neuroblastoma growth inhibition, cell-based, chromothripsis tumors, cisplatin or BGB combos (AID 1671450); conditions: HDN33 neuroblastoma cells, stronger effect = higher value;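 further: cells exposed to compound for four days; 0% = vehicle DMSO and 100% = cell killing by high DMSO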
[5] = ICB984 medulloblastoma cell growth inhibition, synergistic combos for chromothripsis tumors, cisplatin or BGB combos (AID 1671451; call rule not given here;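 further: cells exposed for 96 hours before readout; 0% = vehicle DMSO and 100% = killing by high DMSO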); conditions: ICB984 medulloblastoma cells, drug combinations, stronger effect = higher value
[6] = LFS_MB_1R medulloblastoma cell growth inhibition, synergistic combos for chromothripsis tumors, cisplatin or BGB combos (AID 1671452); conditions: LFS_MB_1R medulloblastoma cells, stronger effect = higher value;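 further: cells exposed for 96 hours before readout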
[7] = HTB85 osteosarcoma cell growth inhibition, synergistic combos for chromothripsis tumors, BGB or cisplatin IC20 combos (AID 1671453); conditions: HTB85 osteosarcoma cells, drug combinations, stronger effect = higher value;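 further: cells exposed for 96 hours before readout; 0% = vehicle DMSO and 100% = high DMSO killing control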
[8] = CRL2098 osteosarcoma cell growth inhibition, synergistic combos for chromothripsis tumors, BGB or cisplatin IC20 combos (AID 1671454); conditions: CRL2098 osteosarcoma cells, drug combinations, stronger effect = higher value;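 further: cells exposed for 96 h before readout; 0% = vehicle DMSO and 100% = killing by high DMSO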
[9] = HD-MB03 medulloblastoma cell growth inhibition, synergistic combos for chromothripsis tumors, BGB or cisplatin IC20 combos (AID 1671455; in the data active means inhibition above about 83%;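 further: 0% = vehicle DMSO and 100% = high DMSO as cytotoxic control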); conditions: HD-MB03 medulloblastoma cells, stronger effect = higher value
[10] = UWB1.289 ovarian carcinoma cell growth inhibition, synergistic combos for chromothripsis tumors, BGB or cisplatin combos (AID 1671456); conditions: UWB1.289 ovarian carcinoma cells, stronger effect = higher value;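 further: cells exposed to compound for four days; 0% = vehicle DMSO and 100% = killing by high DMSO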
[11] = LFS_MB_2R medulloblastoma cell growth inhibition, synergistic combos for chromothripsis tumors, cisplatin combos (AID 1671457); conditions: LFS_MB_2R medulloblastoma cells, stronger effect = higher value;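 further: cells exposed to compound for four days before readout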
[12] = MDA-MB-436 breast carcinoma cell growth inhibition, synergistic combos for chromothripsis tumors, BGB or cisplatin combos (AID 1671458; call rule not given here;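 further: cells exposed for 96 hours; 0% = vehicle DMSO and 100% = killing by high DMSO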); conditions: MDA-MB-436 breast carcinoma growth inhibition, drug combinations, stronger effect = higher value
[13] = UWB1.289_BRCA1 ovarian cancer growth, cell-based, BGB or cisplatin combinations (AID 1671459); conditions: UWB1.289 BRCA1 ovarian carcinoma, drug combinations, stronger effect = higher value
[14] = human astrocyte viability loss, single and combined drugs, cytotoxicity control for chromothriptic childhood tumor combination screen, cell-based, BGB or cisplatin IC20 combos (AID 1671460); conditions: Human astrocytes, drug combinations, stronger effect = higher value;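 further: cells exposed to compounds for 96 hours before viability readout; 0% = vehicle and 100% = killing control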
[15] = growth inhibition of BT084 medulloblastoma cells, cell-based, ICGC_MB145, cisplatin and BGB IC40 combos (AID 1671461); conditions: drug combinations, stronger effect = higher value;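 further: cells exposed to drugs for 96 hours; 0% = vehicle DMSO and 100% = high DMSO full killing control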
[16] = growth inhibition of RCMB18 medulloblastoma cells, cell-based, cisplatin and BGB IC40 combos (AID 1671462); conditions: stronger effect = higher value;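 further: cells exposed to compound for four days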
[17] = growth inhibition of CRL1545 osteosarcoma cells, cell-based, cisplatin and BGB IC20 combos (AID 1671464); conditions: stronger effect = higher value;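 further: cells exposed to compound for 96 hours before readout; 0% = vehicle DMSO and 100% = high DMSO killing control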
[18] = measured here: combination with BGB IC40, at 0.05 µM
[19] = measured here: with BGB IC20 combination, at 0.5 µM
[20] = measured here: with cisplatin IC20 combination, at 0.5 µM
[21] = measured here: combination with cisplatin, at 0.5 µM
[22] = measured here: combination with cisplatin, at 5 µM

Compound: O=c1[nH]cnc2c1ncn2C1OC(CO)C(O)C1O (centres undefined)
- fold change ([1]; stronger effect = lower value, cell number ratio, induced over uninduced): 0.971 (inactive)
- fold change ([1]; measured here: relative caspase fold change +Dox/-Dox): 0.634
- cell count ([1]; measured here: total cells with miR-34 induction, stronger effect = lower value): 8460
- cell count ([1]; measured here: total cells without miR-34 induction): 8710
- z-score ([2]; MELAS cybrid survival, CellTiter-Glo 48 h, stronger effect = higher value): -0.214 (inactive)
- z-score ([2]; Rieske KO mouse fibroblast survival, CellTiter-Glo 72 h): -0.0718
- inhibition ([3]; at 0.5 µM, stronger effect = higher value): -10.7% (inactive) and -25.9% (inactive)
- inhibition ([3]; measured here: combination with BGB IC20, at 0.005 µM): -29.2% and -10.3%
- inhibition ([3]; measured here: combination with BGB IC40, at 0.005 µM): -37.9% and -36.7%
- inhibition [3, 18]: -34.2% and -41.2%
- inhibition ([3]; measured here: combination with cisplatin, at 0.5 µM, stronger effect = higher value): -24.2% and -36.9%
- inhibition ([3]; measured here: combination with cisplatin, at 5 µM, stronger effect = higher value): -32.2% and -50.7%
- inhibition ([4]; BGB combo, at 5 µM): -71.8% and -17.3%
- inhibition ([4]; at 0.5 µM): -41% (inactive) and -8.53% (inactive)
- inhibition ([4]; cisplatin combo, at 5 µM): -53.5% and 3.12%
- inhibition [4, 19]: -43% and -17%
- inhibition [4, 20]: -29.3% and -1.72%
- inhibition ([4]; single agent, at 5 µM): -56.1% and -7.95%
- inhibition ([5]; BGB IC20 combo, at 0.005 µM): -8.62% and -21.3%
- inhibition ([5]; BGB IC40 combo, at 0.005 µM): -26.4% and -10.8%
- inhibition ([5]; BGB IC40 combo, at 0.05 µM): -29.3% and -11.3%
- inhibition ([5]; at 0.5 µM): -22.2% (inactive) and -24.4% (inactive)
- inhibition ([5]; cisplatin combo, at 0.05 µM): -36% and -15.3%
- inhibition ([5]; cisplatin combo, at 0.5 µM): -33.9% and -9.22%
- inhibition ([5]; cisplatin combo, at 5 µM): -24.4% and -48%
- inhibition ([5]; measured here: 5 uM single agent, at 5 µM): -3.92% and -14.5%
- inhibition ([6]; at 0.5 µM): -44.3% (inactive) and -17.7% (inactive)
- inhibition [6, 18]: -7.53% and -27.6%
- inhibition [6, 21]: -65.5% and -12.7%
- inhibition [6, 22]: -61.2% and -68.6%
- inhibition ([7]; at 0.5 µM): -33.2% (inactive) and -8.83% (inactive)
- inhibition ([7]; measured here: with BGB IC20, at 0.5 µM): -29.3% and -11.2%
- inhibition ([7]; measured here: with BGB IC20, at 5 µM): -15.9% and -25.5%
- inhibition ([7]; measured here: with cisplatin IC20, at 0.5 µM): -32% and -10.1%
- inhibition ([7]; measured here: with cisplatin IC20, at 5 µM): -20.2% and -47.1%
- inhibition ([7]; single agent, at 5 µM): -29.3% and -10.1%
- inhibition ([8]; at 0.5 µM): -90% (inactive) and -56.6% (inactive)
- inhibition ([8]; measured here: combination with BGB at IC20, at 0.5 µM): -87.4% and -18.5%
- inhibition ([8]; measured here: combination with cisplatin at IC20, at 0.5 µM): -101% and -96.8%
- inhibition ([9]; at 0.5 µM): -22.6% (inactive) and -12.7% (inactive)
- inhibition ([9]; measured here: combo with BGB at IC20, at 0.5 µM): -22.7% and -11.5%
- inhibition ([9]; measured here: combo with cisplatin at IC20, at 0.5 µM): -27.8% and -18.3%
- inhibition ([10]; at 0.5 µM): -11.2% (inactive) and -3.6% (inactive)
- inhibition ([10]; measured here: inhibition with BGB combination, at 0.05 µM): -39.3% and 0.127%
- inhibition ([10]; measured here: inhibition with cisplatin combination, at 0.05 µM): -26% and -16.8%
- inhibition ([11]; at 0.5 µM): -25.5% (inactive) and -18.4% (inactive)
- inhibition [11, 21]: -31.3% and -25.6%
- inhibition [11, 22]: -22.2% and -17.4%
- inhibition ([12]; at 0.5 µM): -21.2% (inactive) and -4.5% (inactive)
- inhibition ([12]; measured here: BGB combination, at 0.5 µM): -24.8% and -4.38%
- inhibition ([12]; measured here: BGB combination, at 5 µM): -28.5% and -13.8%
- inhibition ([12]; measured here: cisplatin combination, at 0.5 µM): -29.8% and -11.4%
- inhibition ([12]; measured here: cisplatin combination, at 5 µM): -15.5% and -7.72%
- inhibition ([13]; BGB combination, concentration series, at 5 µM): -23.4% and 11.7%
- inhibition ([13]; at 0.5 µM): -19.3% (inactive) and -1.78% (inactive)
- inhibition ([13]; cisplatin combination, concentration series, at 5 µM): -16.4% and -23.2%
- inhibition ([14]; at 0.5 µM): 3.07% (inactive) and 14% (inactive)
- inhibition ([14]; measured here: combo with BGB IC20, at 0.5 µM): 13.9% and 6.47%
- inhibition ([14]; measured here: combo with cisplatin IC20, at 0.5 µM): -4.13% and 24.5%
- inhibition ([15]; at 0.5 µM): -1.88% (inactive) and -23.7% (inactive)
- inhibition ([15]; cisplatin combination, at 0.5 µM): -2.01% and -52.6%
- inhibition ([15]; cisplatin combination, at 5 µM): -202% and -23.5%
- inhibition ([15]; measured here: BGB IC40 combination 0.05 uM, at 0.05 µM): -22.8% and -31.6%
- inhibition ([15]; single agent, at 5 µM): -16.1% and -9.19%
- inhibition ([16]; at 0.5 µM): -14.6% (inactive) and -17.6% (inactive)
- inhibition ([16]; cisplatin combo, at 5 µM): -27.4% and -4.56%
- inhibition ([16]; measured here: BGB IC40 combination, at 0.05 µM): -8.27% and -1.88%
- inhibition [16, 21]: -12.7% and -17.5%
- inhibition ([16]; single agent, at 5 µM): -19.5% and -20.5%
- inhibition ([17]; at 0.5 µM): -5.83% (inactive) and -5.48% (inactive)
- inhibition [17, 19]: -50.4% and -16.7%
- inhibition [17, 20]: 15.1% and -1.52%
- inhibition ([17]; single agent, at 0.05 µM): -48.7% and 14.4%
- inhibition ([17]; single agent, at 5 µM): -40.4%
